Assay results taken from the supplement of paper PMC7801607.

Assays:
[1] = tested on: CHO; assay: % viability of CHO cells (MTT); higher = less toxic; settings: 48 h
How it was run: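 For 48 h, attached CHO cells (10^6 cells/well, 200 µL, seeded the night before) were kept in fresh medium carrying compound at 2 or 20 µM. A colorimetric tetrazolium (MTT) assay then gave survival as percent viability versus untreated cells.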

[2] = tested on: HepG2-A16-CD81; assay: % inhibition of HepG2 viability (CellTiter-Glo); higher = more toxic; settings: 5 µM
[3] = tested on: Plasmodium falciparum NF54 stage IV/V gametocytes; assay: % inhibition of gametocyte viability (PrestoBlue); higher = more inhibition; settings: 48 h
How it was run: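 Stage IV/V NF54 gametocytes at 2% gametocytaemia and 5% haematocrit (100 µL/well) were treated with compound at 1 or 5 µM and incubated for 48 h at 37 °C under stationary, hypoxic conditions. PrestoBlue (10 µL) was then added for 2 h, and fluorescence at 612 nm was read on 70 µL of transferred supernatant. Percent inhibition of gametocyte viability was normalised to vehicle and kill controls within one run.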

[4] = tested on: Plasmodium falciparum NF54 asexual blood stage; assay: % inhibition of asexual blood stage proliferation (pLDH); higher = more inhibition; settings: 72 h
How it was run: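 Plasmodium falciparum NF54 ring-stage cultures (1% haematocrit, 2% parasitaemia) were incubated with compound at 2 or 20 µM for 72 h at 37 °C under 4% CO2, 3% O2 and 93% N2. Survival was read at 620 nm with the parasite lactate dehydrogenase assay. Results were reported as percent inhibition of asexual proliferation relative to controls.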

[5] = tested on: Plasmodium falciparum NF54 stage IV/V gametocytes; assay: % inhibition of gametocyte viability (ATP bioluminescence); higher = more inhibition; settings: 24 h
How it was run: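 Stage IV/V NF54 gametocytes from density gradients (30,000 per well, 96-well plates) were incubated with compound at 1 or 5 µM for 24 h at 37 °C. A single run supplied percent inhibition of gametocyte viability, based on ATP measured with Promega BacTiter Glo and normalised to control wells.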

[6] = tested on: Plasmodium falciparum NF54 stage IV/V gametocytes; assay: % inhibition of gametocyte viability (luciferase reporter); higher = more inhibition; settings: 48 h
How it was run: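 Percent inhibition came from luminescence and was normalised to controls in a single run. Gametocytes (stage IV/V, NF54-Pfs16-GFP-Luc line, 2% gametocytaemia, 2% haematocrit) were treated with compound at 1 or 5 µM and incubated for 48 h at 37 °C without agitation under hypoxia. Readings used 30 µL lysate with 30 µL Promega luciferin substrate on a GloMax-Multi+ reader, integrating for 10 s.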

[7] = tested on: Plasmodium berghei ANKA liver stage in HepG2-A16-CD81; assay: % inhibition of liver stage parasite viability (luciferase); higher = more inhibition; settings: 5 µM; 48 h
Description: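 Single-concentration screen of the MMV Pandemic Response Box. P. falciparum NF54 asexual blood stages: pLDH assay, 72 h at 37 °C, 2 and 20 µM, n=2. Stage IV/V gametocytes (NF54): luciferase reporter (NF54-Pfs16-GFP-Luc, 48 h), ATP bioluminescence (24 h) and PrestoBlue (48 h) at 1 and 5 µM, n=1. P. berghei liver stage (luciferase in HepG2-A16-CD81, 48 h post infection) at 5 µM, n=4. All normalised to DMSO and kill controls as % inhibition.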
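Wherever % inhibition of HepG2 viability (CellTiter-Glo) is given: HepG2-A16-CD81 hepatoma cells plated as in the liver-stage assay but without sporozoites, with DMSO wells as negative and 25 µM puromycin as positive control.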

SMILES	% viability of CHO cells ([1]; 2 µM) [%]	% viability of CHO cells ([1]; 20 µM) [%]	% inhibition of HepG2 viability [2] [%]	% inhibition of gametocyte viability ([3]; 1 µM) [%]	% inhibition of gametocyte viability ([3]; 5 µM) [%]	% inhibition of asexual blood stage proliferation ([4]; 2 µM) [%]	% inhibition of asexual blood stage proliferation ([4]; 20 µM) [%]	% inhibition of gametocyte viability ([5]; 1 µM) [%]	% inhibition of gametocyte viability ([5]; 5 µM) [%]	% inhibition of gametocyte viability ([6]; 1 µM) [%]	% inhibition of gametocyte viability ([6]; 5 µM) [%]	% inhibition of liver stage parasite viability [7] [%]
COc1ccc2cc3[n+](cc2c1OCCN(CCn1cncn1)Cc1ccc(F)cc1F)CCc1cc2c(cc1-3)OCO2	89.4	74.2	22.1	< 0	< 0	78.3	84.3	< 0	30.9	< 0	10.3	2.84
Nc1ccc2oc(=O)ccc2c1I	72.9	60	-2.48	< 0	< 0	29.8	37.3	< 0	< 0	3.24	2.65	6.97
CCOC(=O)/C=C/[C@H](C[C@@H]1CCNC1=O)NC(=O)[C@H](CC)n1cccc(NC(=O)c2cc(C)on2)c1=O	89	79.7	0.129	12	12.7	43.3	49.5	< 0	< 0	6.73	10.7	9.24
C[C@H]1[C@@H](c2cccc(C(F)(F)F)c2)OC(=O)N1C(=O)NCc1cncc2ccccc12	93.8	118	12.1	< 0	27.7	-2.37	30.8	< 0	< 0	< 0	< 0	63.9
C[C@@H](O)[C@H](N)C(=O)NS(=O)(=O)c1cccc(-c2ccc3[nH]ncc3c2)c1	85.2	96	-0.0475	35.8	19.7	-13.1	32	< 0	< 0	< 0	6.84	31.2
CCc1nc(N)nc(N)c1C#CC(C)c1cc(OC)cc(-c2ccncc2)c1 (stereo not drawn)	89.5	52.5	20.8	< 0	9.41	51.1	94	< 0	< 0	< 0	< 0	70.2
OB1OCc2c1ccc(Cl)c2F	95.7	101	-0.44	8.58	< 0	0.633	36.7	< 0	< 0	< 0	< 0	7.88
O=[N+]([O-])c1cn(Cc2nc(O)nc(O)c2Br)cn1	95.9	109	-3.1	9.08	21.3	38.7	55.8	0.137	< 0	< 0	4.07	19.1
O=C(O)/C=C/C=C/c1cccc(Oc2cc(Cl)cc(Cl)c2)c1	97.3	110	-6	< 0	< 0	30.7	41.4	3.95	2.02	9.35	0.936	28.9
O=C(O)CSc1cc(NS(=O)(=O)c2cccc3cccnc23)c2ccccc2c1O	95.5	80.9	2.37	< 0	29.3	70.5	81	0.374	< 0	< 0	< 0	35.4
Nc1nc2c(Cc3cccnc3)c[nH]c2c(=O)[nH]1	97.2	113	-4.71	26.1	24.3	2.83	19.8	< 0	< 0	< 0	< 0	27.7
OCCCCn1cnc2c(O)nc(NCc3ccc(Cl)c(Cl)c3)nc21	95.4	106	5.96	< 0	< 0	18.9	91.1	< 0	< 0	< 0	< 0	7.89
Nc1cc(-c2nc3ccccc3[nH]2)n[nH]c1=O	70.3	49.8	2.54	28.3	78.8	31.5	79.1	5.5	< 0	1.36	< 0	24
Cc1ccc(C)c(OCCCCCCN2C[C@H](O)[C@@H](O)[C@H](O)[C@H]2CO)c1	111	110	4.29	< 0	< 0	8.28	41.4	1.96	< 0	5.24	11	11.6
CNc1nc(=O)[nH]cc1F	95.1	98.5	-2.31	< 0	8.84	-10.3	-14.1	< 0	< 0	< 0	< 0	18.4
NC(=O)c1nccn([C@@H]2O[C@H](CO)[C@@H](O)[C@H]2O)c1=O	91.2	105	4.39	5.72	19.8	11.7	53.8	< 0	< 0	7.58	< 0	14.7
CCCCCCCc1[nH]c2ccccc2c(=O)c1O	96.8	107	24.8	< 0	< 0	22.4	83.6	< 0	< 0	< 0	< 0	72.5
Cc1ccc(S(=O)(=O)Nc2cccc3cccnc23)cc1	76	-0.468	-5.32	13.9	< 0	55	103	< 0	47.3	< 0	5.04	27.6
O=c1[nH]c(=O)n(Cc2cccc(Oc3ccccc3)c2)cc1Nc1ccccc1	116	65.4	7.38	< 0	< 0	-152	47.8	< 0	< 0	< 0	< 0	-3.63
